Test results: paper PMC13494018
Unmarked numbers belong to inactive results. How the calls were made is not given here.

Target: VTCN1, Q7Z7D3
Sequence (Q7Z7D3 whole entry): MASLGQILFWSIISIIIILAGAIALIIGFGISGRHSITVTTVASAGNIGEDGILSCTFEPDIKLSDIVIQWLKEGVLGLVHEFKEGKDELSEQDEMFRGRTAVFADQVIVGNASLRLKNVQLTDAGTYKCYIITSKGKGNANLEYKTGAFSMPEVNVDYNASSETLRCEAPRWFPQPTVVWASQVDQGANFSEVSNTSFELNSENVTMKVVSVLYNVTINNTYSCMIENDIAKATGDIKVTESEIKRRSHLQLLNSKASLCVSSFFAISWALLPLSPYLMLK

B1: design_605_6ebdab39-eaab-4492-afcb-164e20c3b25e_2299_dldesign_0_cycle1_af2pred (protein)
chain: ELEELKKKHEAYEEYLKAIAYYEQSKLSKSLAEEAKQKAAEHINKANKLLGKEELSLEEAVKEAEKLDENASEIVKKLVETKKKIEEL
For B1, the “binding in a display sort” value was “not found”.

B2: design_605_6ebdab39-eaab-4492-afcb-164e20c3b25e_768_dldesign_0_cycle1_af2pred (protein)
chain: DIAKLAEKAAKALKKAAEEGLEALAKAAALVQEARAEAKFKGLKEVAELLEKALKLAREAGKTEDEEERKALAEKAAKYAEEAAKKAK
For B2, the “binding in a display sort” value was “not found”.

B3: design_605_6ebdab39-eaab-4492-afcb-164e20c3b25e_1027_dldesign_0_cycle1_af2pred (protein)
chain: ALEEAKKKIEEAEKRASKRLDEVAAKVSPEEAKKLEEAKKELKEKTEKAKKLSPEEAIKLAAEAAAKAYEAAAEARAKE
With B3 the “binding in a display sort” value was “not found”.

B4: design_605_6ebdab39-eaab-4492-afcb-164e20c3b25e_883_dldesign_0_cycle1_af2pred (protein)
chain: DAEIQAILEQAKKALKAAKESLEKGKKYEEEGKKNLAEAYYEHAIHNAEQAIKLAEQNIAAGGKPEEAQKIKDEAKKVKEEAKG
For B4, the “binding in a display sort” value was “not found”.

B5: design_605_6ebdab39-eaab-4492-afcb-164e20c3b25e_2341_dldesign_0_cycle1_af2pred (protein)
chain: LTDEELKEIAKKVAEEAGEKALKLLREGKSIMEAADAADELVKTVEFLPQEYFLYAAKLAAEKVAEAGREVIEERKREEA
For B5, the “binding in a display sort” value was “not found”.

B6: design_605_6ebdab39-eaab-4492-afcb-164e20c3b25e_1941_dldesign_0_cycle1_af2pred (protein)
chain: AAAEEKAAEEEMKKLGEKNVEKVKKAAKKGAEEAEKAVKEAFKDFEKAAKTPASINVGQKAREEMLGIAAEARIKE
For B6, the “binding in a display sort” value was “not found”.

B7: design_605_6ebdab39-eaab-4492-afcb-164e20c3b25e_2465_dldesign_0_cycle1_af2pred (protein)
chain: AKKLQEAADEANKAFALLAKAAKAHPEIKEEALAAKKAALTMLEGKNAKEAAKAAKEKLKAAAQKAPEVAAEMAAAMKAVDKMLEL
With B7 the “binding in a display sort” value was “not found”.

B8: design_605_6ebdab39-eaab-4492-afcb-164e20c3b25e_778_dldesign_0_cycle1_af2pred (protein)
chain: EVKELIKKAKELIEKAEKLTKSGEKLEEGEKAAEEAKKVVEEAKKVAKDSTPEEKFAVAEALAELRNVEREIKKAKEEK
In the case of B8, the “binding in a display sort” value is reported as “not found”.

B9: design_605_6ebdab39-eaab-4492-afcb-164e20c3b25e_1516_dldesign_0_cycle1_af2pred (protein)
chain: EKEKEAKEIIEKARKALKEARKKLKAKGATPEQAKKMQEARELAAEADYLAKKDPKKGKEIAEKAIELAKKAAE
In the case of B9, the “binding in a display sort” value is reported as “not found”.

B10: design_605_6ebdab39-eaab-4492-afcb-164e20c3b25e_1837_dldesign_0_cycle1_af2pred (protein)
chain: MDKEKIKKKLYKELSEAAKKGAMAVFDVVDKAYDEGTAELAKEAAEEVAKETTPEEAKAMRAGARYLEAATA
For B10, the “binding in a display sort” value was “not found”.

B11: design_605_6ebdab39-eaab-4492-afcb-164e20c3b25e_2126_dldesign_0_cycle1_af2pred (protein)
chain: DELEKYKKEAKEAAKEAIKEAKELGKLIGDEKWAKANQEKIKKIEEKAQKSKDAEVAKKYAEELKKAKEKLKKIKKRAKEALE
For B11, the “binding in a display sort” value was “not found”.

B12: design_605_6ebdab39-eaab-4492-afcb-164e20c3b25e_1234_dldesign_0_cycle1_af2pred (protein)
chain: SGVKETAIEVAEDAKKAAEEAEKLAKEKPEFAKELKKVAEKAKKAAKKALEGAKKSEEEARKATAEAATALALAENVIDTVKLA
For B12, the “binding in a display sort” value was “not found”.

B13: design_605_6ebdab39-eaab-4492-afcb-164e20c3b25e_1884_dldesign_0_cycle1_af2pred (protein)
chain: NKKKEEAAKLAKESLAKAKEIADYAVANKDTINKAEATALATEAASYAAEALGYAAFAGKEEYEKMKKEFKEIREKMKAVLDAI
For B13, the “binding in a display sort” value was “not found”.

B14: design_605_6ebdab39-eaab-4492-afcb-164e20c3b25e_2056_dldesign_0_cycle1_af2pred (protein)
chain: MKEELLKISEESHQAAAEAQFLAAKNPSVKPLAEEAKKHAKKSIEAAKEGDLEKAKEHYKKVLELKEKAKKE
With B14 the “binding in a display sort” value was “not found”.

B15: design_605_6ebdab39-eaab-4492-afcb-164e20c3b25e_2228_dldesign_0_cycle1_af2pred (protein)
chain: SALAERARALRAAARAEAAADPENAAAIARAGARELRALYRENRDRITPEERATISAAAADLYELAAEAEAE
For B15, the “binding in a display sort” value was “not found”.

B16: design_605_6ebdab39-eaab-4492-afcb-164e20c3b25e_1965_dldesign_0_cycle1_af2pred (protein)
chain: VAKSYAEAAKDYTAATEAFTTAATLGADAGVATAKAKLDPGLASIVSTTIKANDAAARAAGAKRWAKRAEKYKAAAEKAAA
For B16, the “binding in a display sort” value was “not found”.

B17: design_605_6ebdab39-eaab-4492-afcb-164e20c3b25e_904_dldesign_0_cycle1_af2pred (protein)
chain: AEAEKKAKEGKEKMEAGKKKLAEAKKTGSAELAKEAAKLFKEAGKLFAAVPEQQANAAEAAKLAHEAYELAAEARAK
With B17 the “binding in a display sort” value was “not found”.

B18: design_605_6ebdab39-eaab-4492-afcb-164e20c3b25e_1408_dldesign_0_cycle1_af2pred (protein)
chain: AEEEEKIKKKAKEIVDTIVKAAKEGLEKARKTAAELAKKYGMKTEDAALVRSLAVKTAKEGGKYYEDAVEAAVEGIKE
In the case of B18, the “binding in a display sort” value is reported as “not found”.

B19: design_605_6ebdab39-eaab-4492-afcb-164e20c3b25e_2348_dldesign_0_cycle1_af2pred (protein)
chain: DPALEEAKKHAEELAAKLSPDLAKEFKEFADFVLANAEKVITANKDNPEKRKEAGEQAKKVISSAAEAAIKLDK
With B19 the “binding in a display sort” value was “not found”.

B20: design_605_6ebdab39-eaab-4492-afcb-164e20c3b25e_858_dldesign_0_cycle1_af2pred (protein)
chain: ALEEFKKLLQKLIDLTAAVPEAAKAREELENGTPREALKAAIKAAKAKAAADPSVAPELEKLVHELSQAAAEAELELKK
In the case of B20, the “binding in a display sort” value is reported as “not found”.

B21: design_605_6ebdab39-eaab-4492-afcb-164e20c3b25e_2390_dldesign_0_cycle1_af2pred (protein)
chain: AAEKLKEKVEKIKKEAEEKAKKAKTKEEAAKIYREGAEKIRKLATEALKKDPSVEPAVKYGSKVAAELREKAAELDVLANRE
For B21, the “binding in a display sort” value was “not found”.

B22: design_605_6ebdab39-eaab-4492-afcb-164e20c3b25e_1026_dldesign_0_cycle1_af2pred (protein)
chain: AEKEETEEKAKEVLKKAEEAAEKILKKDPKKAQEVYRIIFLGESKRLAGDYEEALKLYEEALKKAEELNKEL
For B22, the “binding in a display sort” value was “not found”.

B23: design_605_6ebdab39-eaab-4492-afcb-164e20c3b25e_1733_dldesign_0_cycle1_af2pred (protein)
chain: AAEKGKNLAESVKLFSEQALENGKKLGAEALKEAAKRIKKRGDKAVTTIAKDPSAAPYAKEAEAITKDYIKKAEEAAKKAK
For B23, the “binding in a display sort” value was “not found”.

B24: design_605_6ebdab39-eaab-4492-afcb-164e20c3b25e_1926_dldesign_0_cycle1_af2pred (protein)
chain: SPAEERRAKATAYAARVAKEDPEFALELIREAAKADPETATEVVKAMTEAATKAAAEVDPEKAKELKEKGEAILKEVEKA
B24 was tested, and the “binding in a display sort” value was “not found”.

B25: design_605_6ebdab39-eaab-4492-afcb-164e20c3b25e_2239_dldesign_0_cycle1_af2pred (protein)
chain: GEKEKYAEEIKKIAKELKALGTPEGEKGAKVAERLSKQAKKTKKAEHAKGYLDIAKDIEKQAKALIAAKQ
In the case of B25, the “binding in a display sort” value is reported as “not found”.

B26: design_605_6ebdab39-eaab-4492-afcb-164e20c3b25e_1493_dldesign_0_cycle1_af2pred (protein)
chain: TIEKNVALAEKLAERAKEVAKKAAADPNKKEAAKLAKKAAELAKEAAALAKEGKIAEGAKKMHEARELLAEAEHLLRK
With B26 the “binding in a display sort” value was “not found”.

B27: design_605_6ebdab39-eaab-4492-afcb-164e20c3b25e_1042_dldesign_0_cycle1_af2pred (protein)
chain: ELEKLAKKAEDAAAVLKNSKARAHALSAALQLEAGNKELAKKSATAAAAVLDANPDITPEEEKARDALKEIADWLA
In the case of B27, the “binding in a display sort” value is reported as “not found”.

B28: design_605_6ebdab39-eaab-4492-afcb-164e20c3b25e_2016_dldesign_0_cycle1_af2pred (protein)
chain: KAEEEAKKAVEFLLALGKEHPAGAEYAEKAAKAIENGEDIGTAMAYAWAAGQAVGDAALADKAMDKVAEAHMARK
In the case of B28, the “binding in a display sort” value is reported as “not found”.

B29: design_605_6ebdab39-eaab-4492-afcb-164e20c3b25e_1749_dldesign_0_cycle1_af2pred (protein)
chain: MTPEELRKAEVEALIKKASEAMGEARFYANYAKLTGDKEAAKKAAEAAKKAIEYLTAAAALSTDPAVKARAKAAAERAKKLAKEALE
With B29 the “binding in a display sort” value was “not found”.

B30: design_605_6ebdab39-eaab-4492-afcb-164e20c3b25e_2478_dldesign_0_cycle1_af2pred (protein)
chain: SAAAEAARKAEAKKAADEYYAKGEEYYQKALDDPKNAKKYLQKAYSYYLLAAQAYEIAGDKEKAKEAEEKADKAAEA
In the case of B30, the “binding in a display sort” value is reported as “not found”.

B31: design_605_6ebdab39-eaab-4492-afcb-164e20c3b25e_1415_dldesign_0_cycle1_af2pred (protein)
chain: AAKLEAKMKAMDMAVEAGEADAEDEEKGKEKLEELKKMVEEIAKEIGEEAGESAWRIAMDVYEHTVKMKK
With B31 the “binding in a display sort” value was “not found”.

B32: design_605_6ebdab39-eaab-4492-afcb-164e20c3b25e_1481_dldesign_0_cycle1_af2pred (protein)
chain: SEVEEAIKKIKDTAAKATAAAIAAAAVDPTLGANVAADGQAKLTELAWEYSKKYPEHKEEIEKTRKEERKAMRDAVGAAIAAVA
In the case of B32, the “binding in a display sort” value is reported as “not found”.

B33: design_605_6ebdab39-eaab-4492-afcb-164e20c3b25e_2187_dldesign_0_cycle1_af2pred (protein)
chain: SAAKEEAKKEAEKLKEKVKKLKKELEENKDNKEKAKKIAKEAREVIREARELGKKYASFKEVHKELSEAAAEAAEVRAEADLYAS
B33 was tested, and the “binding in a display sort” value was “not found”.

B34: design_605_6ebdab39-eaab-4492-afcb-164e20c3b25e_1473_dldesign_0_cycle1_af2pred (protein)
chain: AKEILDAQMKILDAANEAEKVDPELGKEIREKYKKVAEEGKKLSPEEALKALKAMAEEAEKKAKEAKKEAEKKKLE
In the case of B34, the “binding in a display sort” value is reported as “not found”.

B35: design_605_6ebdab39-eaab-4492-afcb-164e20c3b25e_1133_dldesign_0_cycle1_af2pred (protein)
chain: NAAEIAAAKAALAEARAAFEAAGAALVAADPSYAPQVAKALARIDKLEADGKANPALAAEYYQLATDIAEDQAANAKKLLAAIT
B35 was tested, and the “binding in a display sort” value was “not found”.

B36: design_605_6ebdab39-eaab-4492-afcb-164e20c3b25e_1459_dldesign_0_cycle1_af2pred (protein)
chain: AAEEARKKKLEEFAKKAKEAAKKFSPEYAKKAKEAAKLYEQGKTATPAEAAALAQKARQLLAEAEYEDKK
For B36, the “binding in a display sort” value was “not found”.

B37: design_605_6ebdab39-eaab-4492-afcb-164e20c3b25e_1054_dldesign_0_cycle1_af2pred (protein)
chain: DVTEKAKKAAEEALKADAETAAKLLSEAAKLAVEAGDSEGMHIIRQAISEMDFAGKKEGAAKARAAAAAAVRARQAALAA
For B37, the “binding in a display sort” value was “not found”.

B38: design_605_6ebdab39-eaab-4492-afcb-164e20c3b25e_799_dldesign_0_cycle1_af2pred (protein)
chain: GEKEKLKKEAEELEKKAKELEKKAEEKFKKNIKKGSKALSYVEQAKNAAKVAKKYAEEGKVEEAKKALEKAKEYLKKAKEYVEE
In the case of B38, the “binding in a display sort” value is reported as “not found”.
